# Compound activity as filed in PubChem BioAssay.
# In the library only some 0.92% were active in any assay of this set; here they are far more common.
# LAP4 TOR yeast – modulators of TOR pathway LAP4-GFP in S. cerevisiae; S. cerevisiae LAP4-GFP multiplex, flow cytometry GFP, 3 h; median GFP as percent of DMSO wells; GFP response vs DMSO, % at 10 µM; hit rate 0.34% among 320,000; AID 2023;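 active = GFP response vs DMSO above a set limit, about the screen mean plus 3 SD, cut at about 150% in these data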
# MEP2-GFP yeast – modulators of TOR pathway MEP2-GFP in S. cerevisiae. GFP response vs DMSO, % at 10 µM. hit rate 0.51% among 330,000. S. cerevisiae MEP2-GFP strain, flow cytometry GFP, 3 h; 100% = DMSO control level. AID 2016;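 active = GFP response versus DMSO above a set limit, roughly screen mean plus 3 SD, cut at about 180% in these data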;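 note: median GFP fluorescence of the barcode-gated MEP2-GFP cells per well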
# AGP1 TOR yeast – yeast TOR pathway AGP1-GFP modulation; S. cerevisiae AGP1-GFP multiplex flow cytometry, 3 h; GFP as percent of DMSO wells; GFP response vs DMSO, % at 10 µM; hit rate 0.02% among 320,000; AID 2066;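 active = GFP response relative to DMSO above a set limit, near screen average plus 3 SD, cut at about 150% in these data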;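 note: median GFP channel fluorescence of the gated AGP1 strain per well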
# RPL19A-GFP yeast – modulators of TOR pathway RPL19A-GFP in S. cerevisiae | S. cerevisiae RPL19A-GFP strain, flow cytometry, 3 h; hits give low values | percent response vs DMSO, % at 10 µM | hit rate 0.3% among 330,000 | AID 2025;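 active = percent response vs DMSO below 50%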;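 note: median channel GFP fluorescence of the barcoded RPL19A-GFP strain; ratio of sample median GFP to plate DMSO average so 100% = DMSO; lower means less RPL19A-GFP as with rapamycin TOR inhibition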
# CIT2-GFP yeast – alters CIT2-GFP fluorescence in TOR pathway yeast screen. S. cerevisiae CIT2-GFP strain, flow cytometry, 3 h; 100 means same as DMSO wells. GFP response vs DMSO, % at 10 µM. hit rate 0.065% among 320,000;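 active = GFP response relative to DMSO above a set limit, near the screen mean plus 3 SD, cut at about 150% in these data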;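 note: ratio of well median GFP fluorescence to mean of DMSO wells on the plate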
# LAP4-GFP pick2 – second confirmation of modulators of TOR reporter LAP4-GFP in yeast | shares compounds with LAP4 TOR yeast | GFP response vs DMSO, % at 10 µM | hit rate 20% among 590 | AID 2621 | S. cerevisiae LAP4-GFP strain, flow cytometry GFP, 3 h;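 active = GFP signal as percent of the solvent control above about 150%, meaning raised reporter expression, limit read from the data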;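 note: ratio of well median GFP fluorescence to plate DMSO mean so 100% = DMSO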
# MEP2 cherry2 – second confirmation of modulators of TOR reporter MEP2-GFP in yeast; shares compounds with LAP4 TOR yeast; S. cerevisiae MEP2-GFP strain, flow cytometry GFP, 3 h; GFP response vs DMSO, % at 10 µM; hit rate 10% among 590; AID 2622;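 active = GFP signal above 150% of the solvent control wells, that is a rise of more than half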;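 note: median channel GFP fluorescence of all gated yeast cells per well; ratio of median GFP to plate DMSO average so 100% = DMSO level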
# RPL19A GFP CP2 – yeast RPL19A-GFP TOR reporter modulation, second cherry pick; GFP response vs DMSO, % at 10 µM; AID 2623; hit rate 3% among 590; S. cerevisiae RPL19A-GFP strain, flow cytometry GFP, 3 h; hits give low values; 100% means same as DMSO wells; shares compounds with LAP4 TOR yeast;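 active = under 65% GFP response relative to DMSO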;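 note: median GFP channel fluorescence per well over the all cells gate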
# CIT2-GFP pick2 – reconfirmed modulator of CIT2-GFP TOR reporter in yeast; shares compounds with LAP4 TOR yeast; S. cerevisiae CIT2-GFP strain, flow cytometry GFP, 3 h; DMSO control wells read 100%; GFP response vs DMSO, % at 10 µM; hit rate 8% among 590; AID 2624;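 active = GFP response vs DMSO above about 150%, limit read from the data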;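 note: median green fluorescence per well over all gated yeast cells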
# AGP1-GFP pick2 – reconfirmed modulator of AGP1-GFP TOR reporter in yeast | shares compounds with LAP4 TOR yeast | S. cerevisiae AGP1-GFP strain, flow cytometry GFP, 3 h | percent response vs DMSO, % at 10 µM | 590 tested, under 10 active;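 active = over 150 percent of DMSO response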;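 note: median GFP channel fluorescence over all cells without mother daughter split; sample median GFP divided by mean DMSO control so 100% equals DMSO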
# Yeast autofluor – yeast s288c autofluorescence artifact, counter-screen; shares compounds with LAP4 TOR yeast; S. cerevisiae s288c, 520 nm autofluorescence, flow cytometry, 3 h; hits give high values; zero means same as solvent-only cells; fluorescence change (kMESF span) at 33 µM; 610 tested, under 10 active;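 active = fluorescence span over the dose series, or activity score, above about 33, limit read from the data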
# An asterisk follows results filed as active; ? = inconclusive; . = no result shown; [ ] = dose if it differs, or a comment.
SMILES,LAP4 TOR yeast,MEP2-GFP yeast,AGP1 TOR yeast,RPL19A-GFP yeast,CIT2-GFP yeast,LAP4-GFP pick2,MEP2 cherry2,RPL19A GFP CP2,CIT2-GFP pick2,AGP1-GFP pick2,Yeast autofluor
Cc1ccc(OCC(=O)NCCN2CCN(C(=O)COc3ccc(C)cc3)CC2)cc1,86,251*[may fluoresce violet],?,50,?,.,.,.,.,.,.
CCN(CCO)c1ccc(N=Cc2c(O)n(C)c(=S)[nH]c2=O)cc1,106,107,106,100,108,.,.,.,.,.,.
C/C(=C\c1ccc(N(C)C)cc1)[N+](=O)[O-],155*,102,102,102,100,103,93,98,111,99,.
CCC(COC(=O)NC)NC(=O)Oc1ccccc1 (centres undefined),98,95,101,96,102,.,.,.,.,.,.
O=C1C2CCN(CC2)C12CC2c1ccc(C(F)(F)F)cc1 (centres undefined),97,94,100,93,86,.,.,.,.,.,.
Cc1c(CC(=O)N2C[C@H]3C[C@@H](C2)c2cccc(=O)n2C3)c(=O)oc2c(C)c(O)ccc12,101,98,100,99,99,.,.,.,.,.,.
CC[C@H](C)/C=C(C)/C=C/C1=CC2=C(Cl)C(=O)[C@@](C)(OC(C)=O)C(=O)C2=CO1,75,79,8,28*,74,71,97,29*,77,14,2
O=C1NC(=O)N(Cc2ccccc2Cl)C(=O)/C1=C/c1cccs1,133,83,81,95,77,.,.,.,.,.,.
Cc1ccc(-n2c(O)c(C=N)c(=O)n(-c3ccc(C)cc3)c2=O)cc1,97,103,99,101,103,.,.,.,.,.,.
CC1(C)C[C@H]2C=C(C=O)[C@]3(C=O)C[C@]3(C)[C@H]2C1,149,122,70,61,103,198*,201*,79,188*,91,1.4
Cc1c(CC(=O)N2C[C@H]3C[C@@H](C2)c2cccc(=O)n2C3)c(=O)oc2cc(O)c(Cl)cc12,92,185*[may fluoresce violet],28,16*[may fluoresce violet],?,.,.,.,.,.,.
COc1cc([C@H]2OC[C@H]3[C@@H]2CO[C@@H]3c2cc(OC)c(O[C@@H]3O[C@H](CO)[C@@H](O)[C@H](O)[C@H]3O)c(OC)c2)cc(OC)c1O[C@H]1O[C@@H](CO)[C@H](O)[C@@H](O)[C@@H]1O,101,101,107,99,94,.,.,.,.,.,.
